Screening data: PubChem BioAssay, National Center for Advancing Translational Sciences (NCATS)
ClpP mod – qHTS Assay for Activators of ClpP; ATP-dependent Clp protease proteolytic subunit (Bacillus subtilis (strain 168)), P80244; purified B. subtilis ClpP, FRET peptide cleavage, 20 min; Potency, µM (doses to about 57.5 µM), for the others: at the highest dose activity change, negative = active; hit rate 1.9% among 340,000; AID 651965, 2013; active means well fitted falling curve with a large enough effect; inconclusive means small, poorly fitted or top-dose-only effect; inactive means no such curve, though single readings can be large or run the other way; further: potency means the concentration at half of the fitted maximal effect; the source files actives as falling curves though it sought activators and does not explain the sign; nearly all actives have a fitted effect of over 65% in size
Target sequence (P80244 whole entry, looked up): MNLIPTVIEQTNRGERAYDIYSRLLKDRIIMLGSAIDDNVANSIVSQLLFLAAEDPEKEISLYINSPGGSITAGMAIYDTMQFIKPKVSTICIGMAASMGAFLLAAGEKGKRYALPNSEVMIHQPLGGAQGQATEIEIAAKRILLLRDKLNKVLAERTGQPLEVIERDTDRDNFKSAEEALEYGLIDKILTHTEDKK
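Purified B. subtilis ClpP, 10 microg/mL final in Tris/HCl pH8 with KCl, BSA, glycerol and Tween-20, cleaved an Abz/nitrotyrosine-quenched decapeptide. Fluorescence (ex 320, em 430) was read at 0 and 20 min at room temperature. Delta was normalized to 5.8 microM ADEP and DMSO/no-enzyme controls.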
miR-21 act – qHTS Assay for Modulators of miRNAs and/orActivators of miR-21. HeLa miR-21 FLuc reporter, luciferase, 48 h. Potency, µM (doses to about 38.3 µM), inactives show at the highest dose activity change, positive = activation, most hits filed as activators. 340,000 tested, under 10 active. AID 2288, 2010;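 further: % of control where 0% means no effect; miR-21 action dims this reporter so a rising signal means less miR-21 action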
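Luminescence from a firefly luciferase reporter carrying a miR-21 binding site downstream, stably expressed under a CMV promoter in HeLa cells that make miR-21 endogenously, reports miRNA modulation after 48 h compound exposure up to approximately 40uM final.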
Nrf2 block – Nrf2 qHTS screen for inhibitors. AID 504444, 2011. Potency, µM (doses to about 46 µM), for inactives: at the highest dose activity change, negative = inhibition, most hits filed as inhibitors. A549 ARE-Fluc reporter, luciferase luminescence, 18-24 h. hit rate 2.1% among 360,000; further: potency means the concentration at half of the fitted maximal effect; on the % scale 0 is the no-effect control and ±100 the full control effect; nearly all actives have a fitted effect of over 60% in size
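Reporter: ARE-Fluc in A549. Exposure: 18-24 h, 37 °C, 5% CO2, 5% FBS OPTI-MEM. Readouts: fluorescent cytotoxicity (CellTiter-Fluor), then luminescent Nrf2 signal after BugLite.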
TCR activator – Activators of T cell receptors: qHTS campaign. primary human leukocytes, anti-CD3, IL-2 HTRF, 48 h. 330,000 tested, under 10 active. AID 504894, 2011. Potency, µM (highest dose often 9.22 µM), for inactives: at the highest dose activation of IL-2 secretion, usual class: activators; further: % of control where 0% means no effect
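Primary human leukocytes receive a-CD3 beads and test compound and are incubated 48 hr. Secreted IL-2 is then assayed by HTRF, measuring 665nm acceptor emission after 320nm excitation of the europium donor.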
Nrf2 ARE act – qHTS of Nrf2 Activators | AREc32 ARE-luciferase reporter (MCF7-derived line), luminescence, 24 h | Potency, µM (highest dose often 46.1 µM), for inactives: top-dose activation, actives largely listed as activators | hit rate 0.31% among 410,000 | AID 624171, 2012; further: potency means the concentration at half of the fitted maximal effect; % of control where 0% means no effect; nearly all actives have a fitted effect of over 65% in size
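Quantitative high-throughput format: AREc32 reporter cells, 1000 per well, received compound by pin transfer and were incubated 24 hr at 37 deg C, 5% CO2, before Steady-Glo luminescence detection.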
A549 tox-1 – Nrf2 qHTS screen for inhibitors: counterscreen for cytotoxicity | A549 ARE-Fluc cells, CellTiter-Fluor viability, 18-24 h | Potency, µM (series often up to 46 µM), for inactives: at the top dose activity change, negative = cytotoxicity, actives largely listed as inhibitors | hit rate 0.16% among 390,000 | AID 504648, 2011; further: potency means the concentration at half of the fitted maximal effect; on the % scale 0 is the no-effect control and ±100 the full control effect
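A549 ARE_Fluc cells in 5% FBS OPTI-MEM were exposed to compounds in concentration-response for 18-24 h at 37 deg C. Viability was read by CellTiter-Fluor fluorescence (Ex 405/Em 525) after 30 min, before the luciferase read.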
FLuc enzyme inh – Nrf2 qHTS screen for inhibitors: Purified Fluc Biochemical Counterscreen for Hit Validation | shares compounds with Nrf2 block | AID 720522, 2013 | hit rate 4% among 1,400 | Potency, µM (highest dose often 57.5 µM), for the others: top-dose activity change, negative = inhibition, usual class: inhibitors | purified firefly luciferase, luminescence inhibition; further: potency means the concentration at half of the fitted maximal effect; on the % scale 0 is the no-effect control and ±100 the full control effect; nearly all actives have a fitted effect of over 65% in size
A549 tox-2 – Nrf2 qHTS screen for inhibitors: A549 ARE-Fluc Cytotoxicity Counterscreen for Hit Validation. shares compounds with Nrf2 block. A549 ARE-Fluc cells, cytotoxicity counterscreen. Potency, µM (titrated, usually from 46.1 µM), for the others: at the highest dose activity change, negative = cytotoxicity, usual class: inhibitors. hit rate 2% among 1,400;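 further: potency means the concentration at half of the fitted maximal effect; cells exposed to compounds for 18 to 24 hours; on the % scale 0 is the no-effect control and ±100 the full control effect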
ARE-Fluc inh – Nrf2 qHTS screen for inhibitors: Nrf2 A549 ARE-Fluc Confirmation Assay for Hit Validation; AID 720524, 2013; hit rate 74% among 1,400; A549 ARE-firefly luciferase reporter, luminescence; Potency, µM (highest dose often 46.1 µM), without a hit: top-dose activity change, negative = inhibition, hits mostly inhibitors; shares compounds with Nrf2 block; further: potency means the concentration at half of the fitted maximal effect; on the % scale 0 is the no-effect control and ±100 the full control effect; nearly all actives have a fitted effect of over 65% in size
An asterisk follows results filed as active; ? = inconclusive; / = no result given; ! = repeats disagree. In the library only some 3.7% were active in any assay of this set; here they are far more common. Unless noted, the call rests on the fitted dose curve; in most records, active means well fitted curve in the direction sought with a large enough effect; inconclusive means small, poorly fitted or top-dose-only effect, or another doubt; inactive means no such curve, though single readings can be large; an effect the other way counts as inactive or inconclusive.

SMILES	ClpP mod	miR-21 act	Nrf2 block	TCR activator	Nrf2 ARE act	A549 tox-1	FLuc enzyme inh	A549 tox-2	ARE-Fluc inh
COc1cccc(CN(C)C(=O)c2cc(COc3ccc4ncccc4c3)on2)c1	/	26%	3.7µM*	6%	1%	?	-8%	-1%	7.3µM*
CCc1cccc(NC(=O)C2CCN(S(=O)(=O)c3ccc4c(c3)CC(C)N4C(C)=O)CC2)c1 (centres undefined)	-8%	15%	7.3µM*	2%	-1%	-19%	0%	-6%	9.2µM*
CCCCNc1cc(C(=O)O)cc(S(N)(=O)=O)c1Oc1ccccc1	4%	6%	5.8µM*	-8%	0%	-3%	2%	-7%	6.5µM*
COc1cc(F)c(S(=O)(=O)N2CCN(S(=O)(=O)c3cccc(NC(C)=O)c3)CC2)c(F)c1	/	/	-14%	/	/	12%	/	/	/
CCCCOc1ccccc1NC(=O)c1scc2c1OCCO2	/	11%	5.2µM*	5%	6%	1%	-14%	4%	6%
COC(=O)c1cc(OC)c(OC)cc1NC(=O)Nc1cccc(C(C)=O)c1	/	0%	16%	-5%	-1%	0%	/	/	/
CC(C)CCOc1cccc(OCC(=O)Nc2ccncc2)c1	/	27%	9.2µM*	4%	3%	1%	-17%	-4%	3.7µM*
Cc1nc(Nc2nc3ccccc3o2)nc2c1CCCC2	/	/	?	/	/	-2%	/	/	/
COc1ccc(N2CCN(C(c3ccc(C)cc3)c3nnnn3C(C)(C)C)CC2)cc1 (centres undefined)	-2%	/	0%	/	/	9%	/	/	/
CCCCCn1c2c(c(=N)c3ccccc31)CCC2	/	?	2.6µM*	-10%	0%	-5%	2%	-10%	4.1µM*
CC12CCC(=O)C=C1C(F)CC1C2C(O)CC2(C)C1CCC2(O)C(=O)CO (centres undefined)	/	/	0.058µM*	1%	2%	4%	0%	-5%	0.058µM*
O=C(O)C1CCC2CCCC21 (centres undefined)	1%	/	/	/	-1%	/	/	/	/
Cc1cc(C)c(NC(=O)CSc2nc3ccccc3c3nc(-c4ccccc4)nn23)c(C)c1	0%	-4%	/	/	6%	2%	/	/	/
CCN(c1ccccc1)S(=O)(=O)c1cc(C(=O)Nc2ccc(Br)cc2)ccc1F	?	?	5.8µM*	16%	5%	?	-12%	-29%	12µM*
C=C(C)CN1C(=O)C(C)SC1=NN=C1SCC(=O)N1C (centres undefined)	-2%	/	/	/	0%	/	/	/	/
CSc1nc2ccccc2n1Cc1cccc(F)c1	-18%	-37%	/	-6%	0%	-3%	/	/	/
CN1C(C(=O)Nc2ccc(OC(F)(F)F)cc2)=CC(c2cccs2)=NS1(=O)=O	0%	6%	3.7µM*!	-4%	0%	1%	-2%	-26%	/
